# 12-hLO inh = blocks human 12-lipoxygenase activity; P18054; purified 12-hLO, xylenol orange hydroperoxide absorbance; Potency, µM (top dose mostly 57.1 µM), without a hit: top-dose activity change, negative = inhibition, actives largely listed as inhibitors; actives 0.12% (n = 150,000); AID 1452; note: potency is the fitted concentration of half-maximal effect; % is set by controls: 0 for no effect and ±100 for the full control effect; nearly all actives have a fitted effect of over 55% in size
#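 Hydroperoxide formation by human 12-lipoxygenase from 40 uM arachidonic acid was followed colorimetrically via ferric-xylenol orange complex, using the 573/405 nm absorbance ratio. Enzyme concentration was 150 nM, with 30 min reaction at room temperature.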
# PNC inhibitor = inhibitors of perinucleolar compartment assembly. PC3M PTB-GFP, PNC prevalence imaging, 16 h; stronger effect = lower value. activity change (PNC), negative = inhibition, % at 10 µM. actives 3.1% (n = 140,000);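 active = readout at or below -70, meaning at least 70% loss of cells showing the perinucleolar compartment, a nuclear body marking cancer cells; inconclusive = readout between -30 and a set limit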;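 note: plate controls were DMSO wells for no effect and camptothecin positive control wells for full effect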
#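 Read-out is percentage of cells bearing a perinucleolar compartment, from automated 20x imaging of fixed, Hoechst-stained PC3M PTB-GFP cells. Cells were seeded 4 h, then exposed 16 h to compound (23 nl of library stock) in duplicate plates.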
# NPSR antag = blocks cAMP signaling of the human neuropeptide S receptor; Q6W5P4; CHO-NPSR cells, cAMP TR-FRET, antagonist mode; Potency, µM (titrated, usually from 38.3 µM), for inactives: top-dose activity change, negative = inhibition, hits mostly inhibitors; actives 1% (n = 220,000); AID 1461; note: potency is the fitted concentration of half-maximal effect; % is set by controls: 0 for no effect and ±100 for the full control effect; nearly all actives have a fitted effect of over 50% in size
# Target sequence (Q6W5P4 whole entry, looked up): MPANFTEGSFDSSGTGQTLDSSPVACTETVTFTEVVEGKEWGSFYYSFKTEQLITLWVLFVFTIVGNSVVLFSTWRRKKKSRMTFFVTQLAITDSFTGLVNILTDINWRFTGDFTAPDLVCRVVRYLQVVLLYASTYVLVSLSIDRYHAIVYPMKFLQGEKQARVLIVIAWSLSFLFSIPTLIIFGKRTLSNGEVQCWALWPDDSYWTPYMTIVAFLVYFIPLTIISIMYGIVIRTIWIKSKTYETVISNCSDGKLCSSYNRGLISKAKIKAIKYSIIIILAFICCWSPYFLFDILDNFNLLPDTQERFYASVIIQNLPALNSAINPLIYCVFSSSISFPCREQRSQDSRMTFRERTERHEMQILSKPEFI
# HttQ103 aggreg = mutant huntingtin aggregation inhibition; PC12 HttQ103-GFP aggregates, Acumen cytometry, 40 h; Potency, µM (highest dose often 46.1 µM), without a hit: at the highest dose activity change, negative = inhibition, actives largely listed as inhibitors; actives 1.1% (n = 220,000); note: potency is the fitted concentration of half-maximal effect; % is set by controls: 0 for no effect and ±100 for the full control effect; nearly all actives have a fitted effect of over 60% in size
#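 Huntingtin Q103 exon 1–GFP aggregates in induced PC12 cells (100 nM tebufenozide) were quantified by cytometry from lysates, with compounds dosed in titration.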
# IMPase cell inh = IMPase inhibition in cells; P97697; inhibition (IP1 accumulation), % at 46.1 µM; CHO-M1 cells, IP1 accumulation, HTRF TR-FRET ratio; AID 901; 120,000 tested, under 10 active; active = well fitted curve in the direction sought with a large enough effect in the signal ratio, not every such curve was filed as active; inconclusive = small, poorly fitted or top-dose-only effect, or a change in a side signal; inactive = no such curve, though single readings can be large or run the other way; the % refers to the signal ratio;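 note: cells stimulated with carbachol in lithium chloride buffer; plate controls were DMSO basal wells for no effect and reference inhibitor wells for full effect; higher means more IMPase inhibition seen as more IP1 and lower FRET ratio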
# Target sequence (P97697 whole entry, looked up): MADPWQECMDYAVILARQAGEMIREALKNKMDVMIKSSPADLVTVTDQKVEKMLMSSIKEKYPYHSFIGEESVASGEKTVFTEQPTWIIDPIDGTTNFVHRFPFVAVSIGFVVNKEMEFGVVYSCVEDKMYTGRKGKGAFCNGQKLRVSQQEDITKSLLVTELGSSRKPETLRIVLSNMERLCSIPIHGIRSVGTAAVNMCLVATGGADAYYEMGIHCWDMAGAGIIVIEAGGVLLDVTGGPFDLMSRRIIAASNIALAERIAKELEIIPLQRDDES
#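 Cellular IMPase inhibition is scored as a rise in cytosolic IP1, detected by competitive TR-FRET between d2-labelled IP1 and a europium anti-IP1 antibody. M1-expressing CHO cells were stimulated with carbachol for 30 min at 37C, with lithium (50 mM LiCl) present in the buffer.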
# HTT cytoprotect = Huntington cell model cytoprotection by ATP luminescence. actives 0.14% (n = 230,000). Potency, µM (highest dose often 56.4 µM), without a hit: cytoprotection (ATP increase), usual class: activators. AID 1471. PC12 HTT-Q103 induced, cytoprotection, ATP luminescence, 40 h; note: potency is the fitted concentration of half-maximal effect; % of control where 0% means no effect; nearly all actives have a fitted effect of over 45% in size
#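 PC12 cells stably carrying ecdysone-inducible Htt exon 1 (Q103)–GFP were induced with 100 nM tebufenozide (final) alongside library compounds in a dose series. Cytoprotection was scored as retained ATP by ATPlite luminescence.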
# * marks the source's active call; other numbers are inactive results; u = inconclusive; x = not tested or not shown; [ ] = dose if it differs, or a comment. Compounds with a hit are over-represented: about 3.3% of the library has one in this group of screens. Unless noted, calls come from the whole dose curve; as a rule, active = well fitted curve in the direction sought with a large enough effect; inconclusive = small, poorly fitted or top-dose-only effect, or another doubt; inactive = no such curve, though single readings can be large; an effect the other way counts as inactive or inconclusive.
SMILES,12-hLO inh,PNC inhibitor,NPSR antag,HttQ103 aggreg,IMPase cell inh,HTT cytoprotect
Cc1c(C(=O)OCC(C)C)[nH]c2c1C(=O)CC(c1cccs1)C2 (stereo not drawn),2%,-88*,20%[46.1 µM],1%,0,-103%
COc1ccc(/C=N/Nc2snc(SC)c2C#N)cc1OC,-12%,28,u,-7%,13,-24%
O=C(O)CCN1C(=O)/C(=C\c2ccc(-c3nc4ccccc4s3)o2)SC1=S,-4%,-17,13µM*,x,1,u
O=C(COC(=O)CCSc1ccc(Cl)cc1)NCc1ccccc1Cl,0%,-10,13%,16µM*,x,x
N#CCC(=O)NN,x,x,x,-1%,x,21%
C=C(C)[C@H]1CC[C@]2(CO)CC[C@]3(C)[C@@H](CC[C@H]4[C@@]5(C)CC[C@@H](O)C(C)(C)[C@@H]5CC[C@@]43C)[C@H]12,0%[25.6 µM],x,x,x,6[20.6 µM],3%[40.3 µM]
COc1ccc(N(Cc2cc3ccc(C)cc3[nH]c2=O)C(=O)c2ccco2)cc1,-1%,-84*,-22%[46.1 µM],-21%,5,1%[0.074 µM]
COc1ccc(NS(=O)(=O)c2ccc3c(c2)Cc2ccccc2-3)cn1,-15%,16,u,11µM*,5,9%
CCN(CC)C(c1ccc(F)cc1)c1nnnn1C1CCCCC1 (stereo not drawn),-4%,-21,-18%[46.1 µM],-12%,1,23%
Cn1c(=O)oc2cc(S(=O)(=O)NCc3ccncc3)ccc21,-4%,35,11%[46.1 µM],8.9µM*,14,-23%[0.074 µM]
Cc1ccc(S(=O)(=O)Oc2ccc(/C=N/NC(=O)c3nn(C)cc3Cl)cc2)cc1,0%,-100*,-28%[46.1 µM],9%,3,7%[10 µM]
Cc1cc(NS(=O)(=O)c2ccc(NC(=O)c3ccccc3F)cc2)nc(C)n1,x,x,x,x,-6,x
Cc1cccc(C)c1NC(=O)COC(=O)C1Cc2ccccc2CN1C(=O)c1ccccc1 (stereo not drawn),-5%,u,-2%,5%,x,12%[10 µM]
O=c1c(/C=N/OCc2ccc(Cl)cc2Cl)c[nH]n1-c1cccc(Cl)n1,x,x,-26%,10µM*,x,-101%
CN(C)C(=O)N1CCN(C(=O)N2CCOCC2)CC1,-3%,-100*,1%[46.1 µM],0%,-1,-26%[10 µM]
CCn1ncc(Cl)c1C(=O)Nc1ccncc1,0%,-114*,-2%[46.1 µM],-6%,3,3%
Cc1cccc(-c2nnc3sc(-c4ccccc4C)nn23)c1,-17%,23,u,11µM*,5,-31%[0.074 µM]
CCS(=O)(=O)c1nc2ccccc2n1CC(=O)Nc1ccccc1C(=O)OC,x,x,x,x,7,x
Cc1ccc(NC(=S)NCCSc2ccc(Cl)cc2)c(C)c1,u,u,-40%,6%,x,1.8µM*
Cc1cc(C(=O)Nc2cccc([N+](=O)[O-])c2)c(C)o1,-2%,-109*,7%,-6%,x,x
CCCOc1ccc([C@@H]2C3CN(C(=O)OCC)CC=C3C(C#N)=C(N)C2(C#N)C#N)cc1OC (stereo partly drawn),2%,-81*,-14%[46.1 µM],27%,8,4%[10 µM]
CCCC1=[N+](CC)CCn2c(C)ccc21,-2%,22,1%[46.1 µM],11µM*,-10[1.84 µM],31%[10 µM]
C=CCSC1=N/C(=C\c2cc(OCC)c(OC(C)=O)c([N+](=O)[O-])c2)C(=O)S1,-22%,-116*,-10%,0%,x,-16%[10 µM]
O=C1Nc2ccc(S(=O)(=O)N3CCCC3)c3cccc1c23,2%,-10,-5%[46.1 µM],3%[9.22 µM],0,-8%
O=C(O[C@@H]1Cc2c(O)cc(O)cc2OC1c1ccc(O)c(O)c1)c1cc(O)c(O)c(O)c1 (stereo partly drawn),-24%,x,x,x,x,x
SMILES,12-hLO inh,PNC inhibitor,NPSR antag,HttQ103 aggreg,IMPase cell inh,HTT cytoprotect
CCOC(=O)c1csc(NC(=O)c2ccc(C#N)cc2)n1,x,x,-5%,-14%,x,-27%
COC(=O)c1cc(NC(=O)C2CC(=O)NC(=NCc3ccc(OC)cc3)S2)cc(C(=O)OC)c1 (stereo not drawn),x,x,-7%,-1%[9.22 µM],x,0%[10 µM]
Cc1cc(C)n(-c2nc(Nc3ccccc3C(F)(F)F)nc(-n3nc(C)cc3C)n2)n1,-3%,33,0.32µM*,10µM*,24,11%[1.9 µM]
Cn1nc(-c2ccccn2)nc2c(=O)n(C)c(=O)nc1-2,x,x,2.5µM*,u,x,-45%[10 µM]
CC1CCN(c2ccc(/C=N\Nc3nncn3N)cc2[N+](=O)[O-])CC1,-2%,-116*,-5%,-10%,x,-6%[10 µM]
COc1ccc(-c2nn(-c3ccccc3)cc2/C=N/n2cnnc2)cc1OC,-3%,u,-15%[46.1 µM],-1%,10,-15%
CCOc1ccc(/C=C(\C#N)c2nc(-c3cc4ccccc4oc3=O)cs2)c(OCC)c1,x,x,x,x,-2,x
O=C(O)[C@@H](O)[C@@H](O)[C@@H](O)[C@@H](O)c1nc2ccccc2s1,-12%[11.4 µM],x,x,x,x,2%[10 µM]
CN(CC(=O)O)Cc1c(O)c(Cl)cc(Cl)c1Cl,-13%[11.4 µM],x,x,x,x,-4%[10 µM]
Cc1ccc2nc(NC(=O)c3ccc(Cn4cc(Cl)cn4)o3)sc2c1,-1%,-100*,-11%[46.1 µM],-4%,-11,-9%[10 µM]
CCN(CC)C(=O)Cn1c(=O)n(CCCCCC(=O)Nc2ccccc2)c(=O)c2sccc21,4%,-113*,0%,3%,x,-11%[10 µM]
Cc1ccc(-c2nn(-c3ccccc3)cc2/C=C2\SC(=S)N(CC(=O)O)C2=O)cc1,x,x,13µM*,24%[9.22 µM],x,25%[10 µM]
COc1ccc(CCNC(=O)Cn2cnc3c(nnn3Cc3ccccc3F)c2=O)cc1OC,-2%,-119*,14%,u,0,-87%[10 µM]
CCOC(=O)c1c(-c2ccccc2)oc2ccc(O)c(CN3CCN(C)CC3)c12,3%,-114*,u,-17%,x,x
CSc1ncccc1C(=O)N1CCCC(C(=O)c2ccc3ccccc3c2)C1 (stereo not drawn),x,x,16%,34%[9.22 µM],x,35%[10 µM]
CC#CCN1c2ccccc2[C@]23C[C@@H](C(=O)OC)N(S(=O)(=O)c4cccs4)C2=NC(C(=O)OC)=C(C(=O)OC)[C@H]13,-1%[11.4 µM],x,x,x,x,-19%[10 µM]
COc1ccc(OCCn2c(NC(=O)c3ccc(OC)cc3)nc3ccccc32)cc1,x,x,x,x,3,x
CC(C)CNc1oc(-c2ccco2)nc1C#N,0%,-100*,-9%[46.1 µM],-5%,u,12%[10 µM]
CCOC(=O)/C(=N\Nc1ccc(Br)cc1)N1CCN(c2ccccc2OC)CC1,x,x,-22%,6%,x,-20%
CCOC(=O)N1CCN(c2c(-c3ccc(C)c(C)c3)c(=O)c2=O)CC1,-7%,-100*,-9%[46.1 µM],12%,-4,14%[10 µM]
Cc1nnn(C23CC4CC(CC(C(=O)NN)(C4)C2)C3)n1,-4%,-114*,1%,3%,x,x

# High-throughput results: PubChem, National Center for Advancing Translational Sciences (NCATS)
